Source: PubChem BioAssay (Tox21)
Several values for one entry are separate records, joined by “and”; a condition that tells them apart may be missing. Equal values may be shown once. Results filed as inconclusive are left out. Activity calls are given as the source filed them. Unless noted, calls follow the shape of the dose curve; as a rule, active = well fitted curve in the direction sought with a large enough effect in the repeat runs; inconclusive = weak or mixed curves; inactive = no such curve, though single readings can be large; an effect the other way counts as inactive or inconclusive.

Key:
[1] = qHTS assay to identify small molecule antagonists of the thyroid receptor (TR) signaling pathway - cell viability counter screen (AID 743064); also: nearly all actives have a fitted effect of over 50% in size; also: potency is read from the fitted curve at half-maximal effect
Summary of the method: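 GH3.TRE-Luc rat pituitary cells carrying a TRE-luciferase reporter were treated with compound plus 1 nM T3 (final) for 23.5 h at 37 °C. Viability was then read in the same wells by CellTiter-Fluor fluorescence after a further 30 min.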

[2] = qHTS assay to identify small molecule antagonists of the thyroid receptor (TR) signaling pathway (AID 743065); also: nearly all actives have a fitted effect of over 55% in size; also: potency is read from the fitted curve at half-maximal effect
Summary of the method: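 GH3.TRE-Luc rat pituitary cells (two TREs driving luciferase) were dosed with compound, then stimulated with 1 nM T3 (final) for 23.5 h at 37 C. ONE-Glo luminescence was the read-out, with CellTiter-Fluor fluorescence as the cytotoxicity counter-screen.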

[3] = test system: thyroid hormone receptor (rat, GH3 cells); assay: qHTS assay to identify small molecule agonists of the thyroid receptor (TR) signaling pathway (AID 743066; calls by dose curve)
[4] = qHTS assay to identify small molecule antagonists of the estrogen receptor alpha (ER-alpha) signaling pathway - cell viability counter screen (AID 743074; calls by dose curve;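 also: HEK293 cells carrying ER-alpha-UAS-bla reporter stimulated with 17beta-estradiol; nearly all actives have a fitted effect of over 45% in size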; also: potency is read from the fitted curve at half-maximal effect)
Aromatase (Homo sapiens) = Aromatase (Homo sapiens) (UniProt P11511); assay: qHTS assay to identify aromatase inhibitors (AID 743083); also: series mostly up to about 70 µM; nearly all actives have a fitted effect of over 55% in size
[5] = target: Aryl hydrocarbon receptor (Homo sapiens) (UniProt P35869); assay: qHTS assay to identify small molecule that activate the aryl hydrocarbon receptor (AhR) signaling pathway (AID 743085); also: nearly all actives have a fitted effect of over 15% in size; also: potency is read from the fitted curve at half-maximal effect;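 as to activation: HG2L7.5c1 human HepG2 liver cells with stably integrated DRE-driven firefly reporter; series mostly up to about 70 µM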
Summary of the method: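 HepG2 cells (HG2L7.5c1) stably carrying a firefly luciferase reporter driven by 20 dioxin responsive elements were exposed to compound for 24 h at 37C after a 5 h settling period; luminescence rise (ONE-Glo) indicated activation.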

[6] = qHTS assay to identify small molecule that activate the aryl hydrocarbon receptor (AhR) signaling pathway - cell viability counter screen (AID 743086);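 also: HepG2 liver cells carrying the AhR DRE luciferase reporter; series mostly up to about 70 µM; nearly all actives have a fitted effect of over 45% in size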
Summary of the method: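 HepG2-AhR-luc (HG2L7.5c1) cells, 4000/well, treated 24 h at 37 C with compound; viability measured as CellTiter-Fluor fluorescence after 30 min in the same wells as the luciferase read.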

[7] = target: Peroxisome proliferator-activated receptor gamma (Homo sapiens) (UniProt P37231); assay: qHTS assay to identify small molecule antagonists of the peroxisome proliferator-activated receptor gamma (PPARg) signaling pathway (AID 743191; calls by dose curve; also: series mostly up to about 63 µM; nearly all actives have a fitted effect of over 30% in size)
Summary of the method: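 GeneBLAzer PPARg UAS-bla HEK293H cells, 5 h post-plating, exposed to compounds 17 h at 37C. LiveBLAzer B/G FRET substrate added for 1 h at room temperature; beta-lactamase reporter read by fluorescence intensity.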

[8] = qHTS assay to identify small molecule antagonists of the peroxisome proliferator-activated receptor gamma (PPARg) signaling pathway - cell viability counter screen (AID 743194); also: nearly all actives have a fitted effect of over 55% in size
Summary of the method: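 Cytotoxicity counter screen in PPARg-bla HEK293H cells, same wells as reporter assay. Compounds plus 50 nM rosiglitazone (final) for 17 h at 37 C, then viability read by CellTiter-Glo luminescence.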

[9] = qHTS assay for small molecule agonists of the antioxidant response element (ARE) signaling pathway - cell viability counter screen (AID 743203; calls by dose curve; also: nearly all actives have a fitted effect of over 55% in size)
Summary of the method: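 Viability counter screen: CellTiter-Glo luminescence, read after 30 min at room temperature, in ARE-bla HepG2 wells. Compound exposure lasted 16 h at 37C/5% CO2, following a 5 h pre-incubation of the cells after plating.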

[10] = qHTS assay for small molecule activators of the heat shock response signaling pathway - cell viability counter screen (AID 743209); also: nearly all actives have a fitted effect of over 50% in size
Summary of the method: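 Cytotoxicity counter screen run in the same wells as the heat-shock bla reporter assay: HeLa HSE-bla cells, 5 h compound exposure at 37 C, viability read by CellTiter-Glo luminescence.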

[11] = qHTS assay for small molecule activators of the heat shock response signaling pathway (AID 743210; active = well fitted activation curve with a large enough effect in the signal ratio in the repeat runs, with a control signal flat, not every such curve was filed as active; the % refers to the signal ratio;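 also: HeLa cells with beta-lactamase reporter driven by heat shock elements; series mostly up to about 63 µM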)
Summary of the method: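 Beta-lactamase reporter read-out: FRET substrate fluorescence after 2.5 h at RT, following 5 h compound treatment at 37 C of HeLa cells carrying HSE-driven bla reporter; quantitative HTS format.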

[12] = target: Estrogen receptor (Homo sapiens) (UniProt P03372); assay: qHTS assay to identify small molecule antagonists of the estrogen receptor alpha (ER-alpha) signaling pathway (AID 743069; active = well fitted curve in the direction sought with a large enough effect in the signal ratio in the repeat runs, not every such curve was filed as active; the % refers to the signal ratio)
Summary of the method: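 Beta-lactamase FRET fluorescence is read after 2 hr at room temperature with LiveBLAzer B/G substrate. Before that, ER-alpha-bla HEK293 cells sit 4 hr after plating, then receive compound plus 17beta-estradiol and incubate 18 hr at 37C.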

[13] = target: Estrogen receptor (Homo sapiens) (UniProt P03372); assay: qHTS assay to identify small molecule agonists of the estrogen receptor alpha (ER-alpha) signaling pathway (AID 743075; calls by dose curve;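 also: HEK293 GripTite cells with ER-alpha and UAS-driven beta-lactamase reporter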)
[14] = target: Estrogen receptor (Homo sapiens) (UniProt P03372); assay: qHTS assay to identify small molecule agonists of the estrogen receptor alpha (ER-alpha) signaling pathway using the BG1 cell line (AID 743079); also: nearly all actives have a fitted effect of over 20% in size
[15] = qHTS assay to identify small molecule antagonists of the estrogen receptor alpha (ER-alpha) signaling pathway using the BG1 cell line (AID 743080; calls by dose curve;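 also: BG1 cells stimulated with 17beta-estradiol alongside compound; series mostly up to about 70 µM; nearly all actives have a fitted effect of over 25% in size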)
Summary of the method: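 Seeding, 24 h rest, compound transfer from DMSO, 17beta-estradiol addition, 21.5 h incubation, CellTiter-Fluor (30 min, 37 C), then ONE-Glo (30 min, room temperature): this sequence was run on BG1-Luc-4E2 reporter cells.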

[16] = qHTS assay to identify small molecule antagonists of the estrogen receptor alpha (ER-alpha) signaling pathway using the BG1 cell line - cell viability counter screen (AID 743081);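 also: compound given together with 17beta-estradiol as the ER stimulus; series mostly up to about 70 µM; nearly all actives have a fitted effect of over 45% in size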
[17] = qHTS assay to identify aromatase inhibitors - cell viability counter screen (AID 743084)
[18] = target: Peroxisome proliferator-activated receptor gamma (Homo sapiens) (UniProt P37231); assay: qHTS assay to identify small molecule agonists of the peroxisome proliferator-activated receptor gamma (PPARg) signaling pathway (AID 743094; active = well fitted activation curve with a large enough effect in the signal ratio in the repeat runs, not every such curve was filed as active; the % refers to the signal ratio)
Summary of the method: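 Agonist activity was taken from a beta-lactamase reporter (FRET substrate, 1 h at room temperature) in HEK293H cells carrying a PPARg UAS-bla construct. Compounds in DMSO were incubated 17 h at 37C after a 5 h cell pre-incubation.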

[19] = qHTS assay for small molecule agonists of the antioxidant response element (ARE) signaling pathway (AID 743202; active = well fitted activation curve with a large enough effect in the signal ratio in the repeat runs, not every such curve was filed as active; the % refers to the signal ratio)
Summary of the method: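 HepG2 ARE-bla reporter line, 2,000 cells/well; 5 h preincubation 37 C/5% CO2; compound (DMSO) 16 h 37 C; B/G FRET substrate 2 h RT; fluorescence intensity.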

Measured: Potency

Sequence of Estrogen receptor (Homo sapiens) (P03372 whole entry, looked up): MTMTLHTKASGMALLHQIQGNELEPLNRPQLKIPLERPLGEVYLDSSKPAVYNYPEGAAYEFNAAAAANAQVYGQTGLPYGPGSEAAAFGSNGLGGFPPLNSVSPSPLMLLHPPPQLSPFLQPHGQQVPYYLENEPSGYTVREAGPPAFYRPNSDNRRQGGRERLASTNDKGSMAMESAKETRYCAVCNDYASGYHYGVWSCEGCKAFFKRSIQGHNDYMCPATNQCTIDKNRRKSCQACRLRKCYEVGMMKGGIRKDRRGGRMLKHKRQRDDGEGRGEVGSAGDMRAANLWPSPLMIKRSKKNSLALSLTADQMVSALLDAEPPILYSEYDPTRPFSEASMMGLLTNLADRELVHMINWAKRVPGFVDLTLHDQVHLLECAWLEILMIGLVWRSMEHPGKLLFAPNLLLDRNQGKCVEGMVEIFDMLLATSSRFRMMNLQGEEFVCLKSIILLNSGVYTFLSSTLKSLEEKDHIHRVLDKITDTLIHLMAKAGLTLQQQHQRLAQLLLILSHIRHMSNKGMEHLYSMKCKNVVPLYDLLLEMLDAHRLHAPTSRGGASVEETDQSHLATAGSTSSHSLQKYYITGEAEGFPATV
Sequence of Aromatase (Homo sapiens) (P11511 whole entry, looked up): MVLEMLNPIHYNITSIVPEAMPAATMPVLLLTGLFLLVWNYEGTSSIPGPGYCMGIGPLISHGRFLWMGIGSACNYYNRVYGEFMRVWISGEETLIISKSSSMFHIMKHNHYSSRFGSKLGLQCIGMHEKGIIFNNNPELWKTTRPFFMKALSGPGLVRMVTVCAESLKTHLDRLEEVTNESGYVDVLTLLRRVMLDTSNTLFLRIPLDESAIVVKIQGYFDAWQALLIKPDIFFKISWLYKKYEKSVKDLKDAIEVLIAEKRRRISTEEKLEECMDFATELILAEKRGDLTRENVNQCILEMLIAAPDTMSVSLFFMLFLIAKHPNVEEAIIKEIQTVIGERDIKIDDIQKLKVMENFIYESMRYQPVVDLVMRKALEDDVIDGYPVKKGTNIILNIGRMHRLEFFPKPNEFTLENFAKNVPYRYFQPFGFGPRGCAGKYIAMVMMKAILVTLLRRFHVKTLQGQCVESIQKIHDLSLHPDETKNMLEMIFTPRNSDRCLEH
Sequence of Peroxisome proliferator-activated receptor gamma (Homo sapiens) (P37231 whole entry, looked up): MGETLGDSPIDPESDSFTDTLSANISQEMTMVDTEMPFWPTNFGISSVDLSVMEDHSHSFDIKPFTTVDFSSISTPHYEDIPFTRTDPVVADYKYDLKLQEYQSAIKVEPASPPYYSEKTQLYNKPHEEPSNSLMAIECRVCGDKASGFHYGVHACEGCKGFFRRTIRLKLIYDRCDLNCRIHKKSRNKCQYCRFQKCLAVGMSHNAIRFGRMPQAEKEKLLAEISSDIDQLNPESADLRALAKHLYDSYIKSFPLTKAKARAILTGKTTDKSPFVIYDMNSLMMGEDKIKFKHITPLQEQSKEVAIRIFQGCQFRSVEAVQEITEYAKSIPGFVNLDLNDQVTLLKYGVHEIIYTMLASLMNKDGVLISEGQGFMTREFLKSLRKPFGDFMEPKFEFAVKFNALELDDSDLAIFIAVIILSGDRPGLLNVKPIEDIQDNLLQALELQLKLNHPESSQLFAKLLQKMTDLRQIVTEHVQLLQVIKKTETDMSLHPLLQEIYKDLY
Sequence of Aryl hydrocarbon receptor (Homo sapiens) (P35869 whole entry, looked up): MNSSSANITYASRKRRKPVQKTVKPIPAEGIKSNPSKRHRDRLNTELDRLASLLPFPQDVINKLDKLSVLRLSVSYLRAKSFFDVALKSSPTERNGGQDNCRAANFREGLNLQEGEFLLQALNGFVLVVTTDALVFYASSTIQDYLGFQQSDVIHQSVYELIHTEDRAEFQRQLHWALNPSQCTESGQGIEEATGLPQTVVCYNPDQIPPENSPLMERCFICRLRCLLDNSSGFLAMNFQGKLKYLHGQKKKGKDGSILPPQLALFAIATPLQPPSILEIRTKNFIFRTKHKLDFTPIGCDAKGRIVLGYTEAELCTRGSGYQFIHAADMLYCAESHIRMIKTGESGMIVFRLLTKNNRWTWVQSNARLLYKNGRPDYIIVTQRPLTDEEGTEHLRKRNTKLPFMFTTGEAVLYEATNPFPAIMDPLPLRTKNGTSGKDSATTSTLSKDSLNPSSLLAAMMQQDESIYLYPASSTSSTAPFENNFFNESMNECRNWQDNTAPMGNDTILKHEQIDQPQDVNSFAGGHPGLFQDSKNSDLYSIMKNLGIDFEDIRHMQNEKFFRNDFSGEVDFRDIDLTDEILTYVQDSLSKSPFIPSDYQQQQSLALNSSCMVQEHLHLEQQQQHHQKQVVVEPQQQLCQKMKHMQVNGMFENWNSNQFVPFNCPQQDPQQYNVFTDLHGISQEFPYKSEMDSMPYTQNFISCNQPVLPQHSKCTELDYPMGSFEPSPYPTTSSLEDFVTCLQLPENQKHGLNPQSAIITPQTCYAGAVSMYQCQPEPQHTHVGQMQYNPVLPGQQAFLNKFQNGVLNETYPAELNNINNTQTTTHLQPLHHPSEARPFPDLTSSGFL

O=C1c2ccccc2C(=O)c2cc(O)ccc21
active: [5] 61.2 µM
not listed: [12] | [13] | [14] | [15] | [16] | [17] | [18] | [19]
inactive: all other assays above

CCOC(=O)CCC(=O)OCC
not listed: [1] | [6] | [11]
inactive: all other assays above

CCO[Si](OCC)(OCC)c1ccccc1
inactive: [1] | [2] | [3] | [4] | [16] | [8] | [19] | [9] | [10] | [11]

CC(C)[C@H]1CC[C@@H](C)CC1=O
not listed: [2] | [3] | [7] | [12] | [13] | [14] | [15]
inactive: all other assays above

CC[N+](CC)(CC(=O)Nc1c(C)cccc1C)Cc1ccccc1 (tested in a mixture with another compound)
not listed: [2] | [3] | [5] | [11] | [12] | [13] | [14] | [15]
inactive: all other assays above

CCCCCCCCCC[N+](C)(C)[O-]
not listed: [2] | [3] | [5] | [7] | [15] | [18] | [19]
inactive: all other assays above

O=C1NC(=O)C2CC=CCC12 (centres undefined)
inactive: [1] | [2] | [3] | [4] | [16] | [6] | [19] | [9] | [10] | [11]

FB(F)F
not listed: [2] | [5] | [7] | [11] | [18]
inactive: all other assays above

CC1=C(C/C=C(\C)CCC[C@H](C)CCC[C@H](C)CCCC(C)C)C(=O)c2ccccc2C1=O
active: [5] 26.6 µM
not listed: [4] | [7] | [9] | [12] | [13] | [14] | [15] | [18]
inactive: all other assays above

NO
not listed: [3] | [7] | [12] | [13] | [14] | [15] | [18]
inactive: all other assays above

CC(C(=O)O)c1cccc(Oc2ccccc2)c1 (centres undefined)
inactive: [1] | [3] | [4] | [16] | Aromatase (Homo sapiens) | [5] | [6] | [8] | [9] | [10]

CN1C(C)(C)CC(O)CC1(C)C
not listed: [2] | [3] | [5] | [7] | [15]
inactive: all other assays above

CCN(CC#N)c1cccc(C)c1
not listed: [2] | [3] | [5] | [7]
inactive: all other assays above

Cc1nc2ccc(CN(C)c3ccc(C(=O)N[C@@H](CCC(=O)O)C(=O)O)s3)cc2c(=O)[nH]1
active: [4] 190 nM and 239 nM
not listed: [2] | [12] | [13] | [14] | [15]
inactive: all other assays above

COc1cc2c(cc1OC)-c1cc3ccc(OC)c(OC)c3c[n+]1CC2
inactive: [1] | [4] | [16] | Aromatase (Homo sapiens) | [7] | [8] | [19] | [9] | [10]

CC(C)(C)C(=O)Oc1ccc(S(=O)(=O)Nc2ccccc2C(=O)NCC(=O)O)cc1
active: [5] 11.9 µM
not listed: [2] | [6] | [11] | [15] | [16] | [18]
inactive: all other assays above

O=S(=O)(O)c1cccc2c(S(=O)(=O)O)cccc12
inactive: [1] | [3] | [4] | Aromatase (Homo sapiens) | [17] | [7] | [8] | [19] | [9] | [10]

Clc1cc(Cl)cc(Cl)c1
not listed: [2] | [3] | [7]
inactive: all other assays above

CC(C#N)(CCC(=O)O)N=NC(C)(C#N)CCC(=O)O (centres undefined)
not listed: [3] | [12] | [13] | [14] | [15]
inactive: all other assays above

NC(=O)Cc1cccc2ccccc12
not listed: [2] | [3] | [12] | [13] | [14] | [15] | [19]
inactive: all other assays above

NC(CCC(=O)O)C(=O)O (centres undefined)
not listed: [2] | [5] | [6] | [11]
inactive: all other assays above

CCCCS(=O)(=O)N[C@@H](Cc1ccc(OCCCCC2CCNCC2)cc1)C(=O)O
not listed: [2] | [4] | [5] | [6] | [11]
inactive: all other assays above

Cc1ncc(COP(=O)(O)O)c(C=O)c1O
not listed: [2] | [4] | [11] | [17] | [19]
inactive: all other assays above

CO[C@@]1(NC(=O)C(C(=O)O)c2ccc(O)cc2)C(=O)N2C(C(=O)O)=C(CSc3nnnn3C)CO[C@@H]21 (some centres undefined)
not listed: [2] | [3] | [6] | [7] | [16]
inactive: all other assays above

Cc1ccc(C(=O)c2ccc(CC(=O)O)n2C)cc1
not listed: [2] | [6] | [7] | [11] | [12]
inactive: all other assays above

NCCCC(N)(C(=O)O)C(F)F (centres undefined)
inactive: [1] | [3] | [4] | [16] | [6] | [8] | [19] | [9]

C=CN1CCCCCC1=O
inactive: [1] | [4] | [16] | [6] | [8] | [19] | [9] | [10] | [11]

NC(=O)N1c2ccccc2CC(=O)c2ccccc21
inactive: [3] | [4] | [16] | [8] | [19] | [9] | [10] | [11]
active: [1] 13.3 µM | [2] 11.9 µM

CCCO[Si](OCCC)(OCCC)OCCC
not listed: [2] | [3] | [5] | [7] | [9] | [18] | [19]
inactive: all other assays above

CC(=O)Nc1ccc(OCC(O)CNC(C)C)cc1 (centres undefined)
not listed: [2] | [3] | [5] | [12] | [13] | [14] | [15]
inactive: all other assays above

CC12CCC(C(=O)C1=O)C2(C)C (centres undefined)
not listed: [4] | [6] | [7] | [12] | [13] | [14] | [15]
inactive: all other assays above

Clc1cc(Cl)c(Cl)nc1Cl
not listed: [4] | [5] | [12] | [13] | [14] | [15] | [17]
inactive: all other assays above

Nc1c2c(nc3c1CCC3)CCCC2
not listed: [1] | [2] | [5] | [11] | [15]
inactive: all other assays above

C[C@H]1[C@H](NC(=O)/C(=N/OC(C)(C)C(=O)O)c2csc(N)n2)C(=O)N1S(=O)(=O)O (stereo in doubt)
inactive: [4] | [16] | Aromatase (Homo sapiens) | [17] | [5] | [8] | [19] | [9] | [10] | [11]

N[C@H](C(=O)O)[C@@H](O)c1ccc(O)c(O)c1
not listed: [1] | [2] | [19]
inactive: all other assays above

CNCC(O)c1ccc(O)c(O)c1 (centres undefined)
inactive: [7] | [8] | [19] | [9] | [10] | [11]

COCCOC[C@H](CC1(C(=O)NC2CCC(C(=O)O)CC2)CCCC1)C(=O)Oc1ccc2c(c1)CCC2 (some centres undefined)
not listed: [1] | [15] | [17] | [18] | [19]
inactive: all other assays above
